The results in this text go back to PubChem BioAssay (EPA / NIEHS).

Several values for one entry are separate records, joined by “and”; a condition that tells them apart may be missing. Equal values may be shown once. Activity calls are given as the source filed them. The calls were made as follows: active = hit-call score of the fitted dose curve at least 0.9, where 1 is the maximum; inactive = score below 0.9.

Read-out in this assay: Interleukin-1 alpha (IL1a), IL1A (gene 3552)
Put plainly: BSK_LPS_IL1a: BioMAP Diversity Plus: LPS Assay for Interleukin-1 alpha (IL1a) Biomarker Activity (AID 2283080). The conditions noted are these: primary human HUVEC with PBMC; actives raise or lower the signal. As to the method:
BSK_LPS is a cell-based, multiplexed-readout assay that uses umbilical vein endothelium and peripheral blood mononuclear cells, a human vascular primary cell co-culture, with measurements taken at 24 hours after chemical dosing in a 96-well plate.BSK_LPS_IL1a is an assay component measured in the BSK_LPS assay. It measures IL-a antibody related to regulation of gene expression using ELISA technology.Data from the assay component BSK_LPS_IL1a was analyzed into 1 assay endpoint. This assay endpoint, BSK_LPS_IL1a, was analyzed with bidirectional fitting relative to DMSO as the negative control and baseline of activity. Using a type of binding reporter, gain or loss-of-signal activity can be used to understand changes in the signaling as they relate to the gene IL1A. Furthermore, this assay endpoint can be referred to as a primary readout, because this assay has produced multiple assay endpoints where this one serves a signaling function. To generalize the intended target to other relatable targets, this assay endpoint is annotated to the cytokine intended target family, where the subfamily is interleukins.
The levels of cell surface (or secreted, indicated by the prefix "s") biomarker endpoints were measured by ELISA. Overt cytotoxicity to cells in confluent adherent cultures (all systems other than the BT system) was assessed by measuring total protein levels using sulforhodamine B (SRB) staining in parallel cultures at the time of biomarker measurements, indicated as SRB endpoints. For proliferation assays for adherent cell types, individual cell types are cultured at sub-confluence and relative cell numbers quantified by SRB staining at time points optimized for each system (48 h: 3C and CASM3C systems; 72 h: BT and HDF3CGF systems; 96 h: SAg system). SRB was performed by staining cells with 0.1% SRB after fixation with 10% TCA and reading wells at 560 nm.Viability and proliferation of PBMC (T cells) was quantified by Alamar Blue reduction for the SAg and BT systems. For PBMC viability (referred to as PBMC Cytotoxicity within the assay endpoint names), cells were plated (75,000/well in a 96-well plate) and then chemical samples added for 1 h before addition of activators, SEB and TSST-1 (20 ng/mL final concentration each). Cells were incubated for 90 h. Then, Alamar Blue (20 uL/well) (Invitrogen, Cat DAL1100) was added for 6 h, and the plates were read with a fluorescence microplate reader at 546/580 nm (excitation/emission). For PBMC proliferation, cells were plated and activated as above but incubated for only 16 h prior to addition of Alamar Blue. Plates were read after 6 h.
Turning to `CC=CC(=O)C1=C(C)C=CCC1(C)C`, the outcome was inactive.
The same measure, in the same setting: the entry for `C=C(C)C(=O)OCCC(F)(F)C(F)(F)C(F)(F)C(F)(F)C(F)(F)C(F)(F)C(F)(F)C(F)(F)F` is “inactive”.
For the compound `O=S1(=O)CC(Cl)(Cl)C(Cl)(Cl)C1`, the AC50 is 0.518 µM (active).
Regarding `CC(C)Cc1ccc(C(C)C(=O)O)cc1` (stereo not given), the outcome was inactive.
Consider `C=C1CC/C=C(\C)CC[C@@H]2[C@@H]1CC2(C)C`, for which the AC50 is 31.8 µM (active).
With `CCCCN(CCO)CCO`, the result was inactive.
Turning to `COC(=O)c1ccc(C(=O)OC)cc1`, the outcome was inactive.
Regarding `C[C@]12CC[C@@H]3c4ccc(O)cc4CC[C@H]3[C@@H]1CC[C@@H]2O`, the result was inactive.
For `O=C(c1ccc(OCCN2CCCCC2)cc1)c1c(-c2ccc(O)cc2)sc2cc(O)ccc12`, the AC50 is 21 µM (active).
With `CC/C(=C(\c1ccccc1)c1ccc(OCCN(C)C)cc1)c1ccccc1`, the AC50 is 6.74 µM (active) and 9.95 µM (active).
Regarding `C=C(F)C(=O)OC(C(F)(F)F)C(F)(F)F`, the outcome was inactive.
With `CC(C)(CO)CO`, the result was inactive.
Turning to `CCOC(=O)C=Cc1ccccc1`, the outcome was inactive.
Consider `CC(C)CCCC(C)(C)O`, for which the result was inactive.
Same read-out and setting: the result for `OCCN1CCOCC1` reads “inactive”; that for `CCC(=O)OCC=Cc1ccccc1`, “inactive”.
With `NC(=O)c1c(Cl)cccc1Cl`, the outcome was inactive.
Consider `CCCCOCCOCCO`, for which the result was inactive.
Turning to `C=CC(=O)OCC(CO)(COC(=O)C=C)COC(=O)C=C`, the AC50 is 0.404 µM (active).
`CCCCCCCCCC(=O)OCC`: the outcome was inactive.
Same read-out and setting: the result for `c1ccc(OCCOc2ccccc2)cc1` reads “inactive”.
`c1ccc2c(c1)-c1ccc3ccc4cccc5cc-2c1c3c45`: the result was inactive.
`CCCCCCCC1CCCC1=O` (stereo not given): the outcome was inactive.
With `c1ccc(Sc2ccccc2)cc1`, the AC50 is 33.8 µM (active).
In the case of `CCn1cc(C(=O)O)c(=O)c2ccc(C)nc21`, the result was inactive.
Still for that read-out and setting: the result for `CCCO[Si](OCCC)(OCCC)OCCC` reads “inactive”; that for `Nc1ccc(N)c([N+](=O)[O-])c1`, “inactive”; that for `CC(=O)CCC=C(C)CCC=C(C)C`, “inactive”.
As to `CCOC(=O)CCCCCCCCC(=O)OCC`, the outcome was inactive.
For the compound `CCCCCCCCCCCCS`, the result was inactive.
Same read-out and setting: the result for `O=S(=O)(O)C(F)(F)C(F)(F)OC(F)(F)C(F)(F)F` reads “inactive”.
Take `C#C[C@]1(O)CC[C@H]2[C@@H]3CCc4cc(O)ccc4[C@H]3CC[C@@]21C`: the AC50 was 20 µM (active).
In the case of `C=C(C)C(N)=O`, the result was inactive.
In the case of `CC(=O)c1ccc(C)cc1`, the result was inactive.
As to `O=C(O)C(F)(F)OC(F)(F)C(F)(F)OC(F)(F)C(F)(F)C(F)(F)C(F)(F)F`, the result was inactive.
With `CC(C)(C)c1cccc(O)c1`, the outcome was inactive.
As to `COc1ccccc1NC(=O)CC(C)=O`, the outcome was inactive.
Consider `CC1(C)[C@H](C=C(Cl)Cl)[C@H]1C(=O)OCc1cccc(Oc2ccccc2)c1`, for which the result was inactive.
As to `CC1=CC(C)C(C=O)C(C)C1` (stereo not given) (tested in a mixture with another compound), the result was inactive.
The same measure, in the same setting: the result for `CC(=O)OCC=C(C)CCC=C(C)CCC=C(C)C` reads “inactive”.

As usually defined, the AC50 is the midpoint of the concentration-response curve, whichever way the signal moves.
